Measured values published in PubChem BioAssay (NCI).
The panel holds about 83,000 compounds, 20% with a hit somewhere; the sample as a whole holds those more often.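 Testing used 96-well plates and a 48-hour single-concentration exposure. Example: -40 means 40% of the starting cells died.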 Calls of active or inactive are those of the source. The calls were made as follows: active = growth percent below 10; inactive = the rest.

Assays:
Test in all cases: NCI-60 one-dose screen, 48 h (100 = growth as untreated, 0 = no growth, -100 = all killed)
[1] = tested on: DU-145 prostate; conditions: 10 µM
[2] = tested on: K-562 leukemia; conditions: 10 µM
[3] = tested on: MDA-MB-231 breast; conditions: 10 µM
[4] = tested on: SF-268 CNS; conditions: 10 µM
[5] = tested on: SF-295 CNS; conditions: 10 µM
[6] = tested on: SF-539 CNS; conditions: 10 µM
[7] = tested on: UACC-257 melanoma; conditions: 10 µM
[8] = tested on: M14 melanoma; conditions: 10 µM
[9] = tested on: HCT-15 colon; conditions: 10 µM
[10] = tested on: HT29 colon; conditions: 10 µM
[11] = tested on: SNB-75 CNS; conditions: 10 µM
[12] = tested on: SNB-19 CNS; conditions: 10 µM
[13] = tested on: U251 CNS; conditions: 10 µM
[14] = tested on: PC-3 prostate; conditions: 10 µM
[15] = tested on: SK-MEL-5 melanoma; conditions: 10 µM
[16] = tested on: UACC-62 melanoma; conditions: 10 µM unless noted
[17] = tested on: LOX IMVI melanoma; conditions: 10 µM
[18] = tested on: RXF 393 renal; conditions: 10 µM
[19] = tested on: SK-MEL-28 melanoma; conditions: 10 µM
[20] = tested on: MALME-3M melanoma; conditions: 10 µM

Measured: growth

O=S(=O)(O)C(Nc1ccccc1)c1ccccc1 (stereo unspecified)
inactive: [1] 110% | [2] 87.6% | [3] 99.1% | [4] 107% | [5] 107% | [6] 93.6% | [7] 140% | [8] 98.7% | [9] 105% | [10] 105% | [11] 71.9% | [12] 101% | [13] 101% | [14] 102% | [15] 77.3% | [16] 88.9% | [17] 93.8%

Nc1ncnc2c1nc(N)n2C1OC(CO)C(O)C1O (stereo unspecified)
active: [1] -21.8% | [3] -16.9% | [18] -59.6% | [4] -57.8% | [5] -70.2% | [6] -94.4% | [7] -56.6% | [8] -85.6% | [9] -7.88% | [10] -4.96% | [11] -75.8% | [12] -16.5% | [13] 2.54% | [14] -11.7% | [15] -87.6% | [16] -68.3% | [17] -80.3% | [19] -48.1%
inactive: [2] 19.3%

CCNc1nc2c(cnn2C)c(=O)[nH]1
inactive: [1] 113% | [2] 98.2% | [3] 110% | [18] 94.6% | [4] 104% | [5] 103% | [6] 104% | [7] 115% | [8] 99.3% | [9] 122% | [10] 96.2% | [11] 88.6% | [12] 109% | [13] 97.8% | [14] 99% | [15] 96.7% | [16] 107% | [17] 95% | [19] 118%

O=S(=O)(O)c1ccc(Cl)c(Cl)c1
inactive: [1] 120% | [2] 105% | [3] 108% | [18] 132% | [4] 113% | [5] 112% | [6] 107% | [7] 124% | [8] 101% | [9] 107% | [10] 109% | [11] 91.6% | [12] 101% | [13] 105% | [14] 94.1% | [15] 107% | [16] 99% | [17] 91.8% | [19] 112%

CC(=O)NC(N)=S
inactive: [1] 107% | [2] 121% | [3] 115% | [18] 105% | [4] 110% | [5] 101% | [6] 107% | [7] 101% | [8] 127% | [9] 109% | [10] 97.7% | [12] 101% | [13] 105% | [14] 92.6% | [15] 107% | [16] 109% | [17] 102%

Cc1nc2ccccc2c(C(=O)O)c1O
inactive: [1] 127% | [2] 127% | [3] 101% | [18] 107% | [4] 110% | [6] 98.1% | [7] 96.7% | [8] 90.3% | [9] 107% | [10] 103% | [11] 98.3% | [12] 93.1% | [13] 103% | [14] 104% | [15] 102% | [16] 93.2% | [17] 96.4% | [19] 122%

OCCN(CCO)C(=S)S
inactive: [1] 111% | [2] 111% | [20] 95.1% | [18] 113% | [5] 101% | [6] 106% | [7] 79.6% | [8] 108% | [9] 104% | [10] 113% | [11] 129% | [13] 102% | [15] 94.8% | [16] 91.7% | [17] 107% | [19] 113%

CCc1nc(N)nc(N)c1-c1ccc(Cl)cc1
inactive: [1] 55.4% | [2] 20.3% | [3] 69.9% | [18] 71.6% | [4] 49.2% | [5] 37.5% | [7] 72.4% | [8] 40.9% | [9] 34.1% | [10] 47.5% | [11] 77% | [12] 88.4% | [13] 46.3% | [14] 60.5% | [15] 24.3% | [17] 31.2% | [19] 94.1%

C=CCc1cc(C(C)=O)cc(OC)c1O
inactive: [1] 105% | [2] 107% | [3] 92.1% | [18] 95.5% | [4] 96.8% | [5] 119% | [6] 125% | [7] 99% | [8] 105% | [9] 119% | [10] 108% | [11] 89.2% | [12] 105% | [13] 103% | [14] 106% | [16] 97.8% | [17] 100% | [19] 110%

CCCCCC(C)(CC(=O)O)CC(=O)O
inactive: [1] 122% | [2] 106% | [3] 138% | [18] 101% | [4] 122% | [6] 105% | [7] 101% | [8] 109% | [10] 105% | [11] 97.4% | [12] 116% | [14] 99.6% | [15] 101% | [16] 119% | [17] 112% | [19] 108%
